Screening data deposited in PubChem by National Center for Advancing Translational Sciences (NCATS).
Hits are enriched below; roughly 7.1% of the tested compounds scored in any of these assays.
p53 reactivator: restores transcriptional activity of mutant p53; Potency, µM (highest dose often 92.2 µM), actives largely listed as activators; actives 0.063% (n = 320,000); AID 504706; H1299 p53-A138V BP100-luciferase reporter, luminescence, 24 h; further: nearly all actives have a fitted effect of over 45% in size
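H1299 (p53-null), stable ts p53-A138V + BP100-Luc; 1000 cells/well, Opti-MEM/10% FBS; cpd 4 pt, 1:5; 24 h, 37 deg C, 5% CO2; detection reagent 10 min RT; luminescence.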
MCF10A rereplic: DNA re-replication induction in MCF 10a cells. MCF 10A DNA re-replication, Hoechst nuclear intensity, 48 h. Potency, µM (doses to about 46.1 µM), hits mostly activators. actives 2.9% (n = 350,000); further: nearly all actives have a fitted effect of over 50% in size
SW480 rerep: DNA re-replication induction in SW480 cells | Potency, µM (top dose mostly 46.1 µM), usual class: activators | actives 1.8% (n = 340,000) | SW480 DNA re-replication, Hoechst DNA content imaging, 48 h; further: nearly all actives have a fitted effect of over 55% in size
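DNA re-replication was detected as more nuclei of elevated Hoechst intensity after 48 hr exposure to compound (23 nL pinned per well of 250 cells).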
ELG1 genotox: induces genotoxicity in HEK293T cells with luciferase-tagged ELG1; Potency, µM (highest dose often 46 µM), usual class: activators; HEK293T ELG1-luciferase reporter, luminescence, 16 h; actives 1.3% (n = 330,000); AID 504466; further: nearly all actives have a fitted effect of over 60% in size
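Quantitative HTS format in 1536-well plates. HEK293T ELG1-luciferase reporter cells receive test compound and are incubated 16 hr at 37 °C, 5% CO2; ONE-Glo added, 30 min room temperature, then luminescence read.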
AT treatment: potential ataxia-telangiectasia treatments restoring KAP-1 phosphorylation; F2112 A-T fibroblasts, KAP-1 phosphorylation AlphaLISA; neocarzinostatin DNA damage 30 min before lysis; Potency, µM (titrated, usually from 57.5 µM), most hits filed as activators; actives 0.19% (n = 320,000); further: nearly all actives have a fitted effect of over 45% in size
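hTERT-immortalized A-T patient fibroblasts (F2112), 500 cells/well in OPTI-MEM, 1% FBS, got compounds for 60 min, then NCS for 30 min at 37C. Lysates were then assayed for phospho-KAP-1 by AlphaLISA (anti-pKAP1 donor, anti-KAP1 acceptor beads), 6 hr at 25C.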
ELG1 repair inh: inhibitors of ELG1-dependent DNA repair in HEK293T cells; Potency, µM (doses to about 46.1 µM), actives largely listed as inhibitors; actives 2.3% (n = 330,000); HEK293T ELG1-luciferase reporter, luminescence, 16 h; DNA damage induced by 5-fluorouridine; further: nearly all actives have a fitted effect of over 55% in size
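HEK293T cells expressing luciferase-tagged ELG1 (2,000/well) received 5-Fluorouridine plus compound or DMSO for 16 hr at 37 °C. Luciferase was read by ONE-Glo luminescence after 30 min at room temperature.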
A number is an active result; i = inactive; ? = inconclusive; nt = no result given; [ ] = dose if it differs, or a comment. The call rests on the fitted dose curve; in most records, active means well fitted curve in the direction sought with a large enough effect; inconclusive means small, poorly fitted or top-dose-only effect, or another doubt; inactive means no such curve, though single readings can be large; an effect the other way counts as inactive or inconclusive.

SMILES | p53 reactivator | MCF10A rereplic | SW480 rerep | ELG1 genotox | AT treatment | ELG1 repair inh
Cc1cc([N+](=O)[O-])ccc1-c1ccc(C2Nc3ccccc3C(=O)N2O)o1 (stereo unspecified) | i | 10µM | ? | ? | i | ?
CN(CC(=O)N1CCN(c2ccccn2)CC1)S(=O)(=O)c1ccc2ccccc2c1 | i | i | ? | i | i | 10µM
CC(=O)N(C)C1=C(N2CCOCC2)C(=O)c2ccccc2C1=O | i | 0.731µM | ? | i | i | ?
N#Cc1nc(-c2ccc(F)cc2)oc1N1CCC(C(N)=O)CC1 | i | i | i | i | i | i
CN1CCN(S(=O)(=O)c2ccc(N3CCN(S(=O)(=O)/C=C/c4ccccc4)CC3)nc2)CC1 | i | 7.3µM | ? | ? | i | i
CC1(C)CC[C@]2(CO)CC[C@]3(C)C(=CCC4[C@@]5(C)CC[C@H](O)[C@@](C)(CO)C5CC[C@]43C)[C@@H]2C1 (stereo partly specified) | i | 10.3µM | i | i | i | i
Cc1ccc(NC(=O)/C=C/c2ccc(S(=O)(=O)N3CCOCC3)cc2)cc1S(=O)(=O)N(C)C | nt | i | ? | nt | nt | nt
COc1ccccc1-n1c2nc3ccccc3nc2c2c(=O)n(-c3cc(C)cc(C)c3)cnc21 | i | 23µM | ? | i | nt | ?
Cc1nc2cnccc2n1C | i | i | i | i | i | i
COC(=O)c1cc(NC(=O)c2cccc(C(F)(F)F)c2)c(=O)oc1C | i | i | i | i | i | i
COC(=O)c1ccc2c(=O)n(CCN3CCOCC3)c(SCC(=O)c3ccccc3)nc2c1 | i | i | i | i | 17.8µM | i
CC1CCCC/C1=N\NC(=S)Nc1ccccc1 (stereo unspecified) | i | i | i | i | i | i
COc1ccc(-c2cn[nH]c2-c2ccc(OCc3ccc([N+](=O)[O-])cc3)cc2O)cc1 | i | 5.8µM | ? | i | i | ?
Cc1nc(SCC(=O)N2CCN(C(=O)c3cccs3)CC2)c2c(C)c(C)sc2n1 | i | i | i | i | i | ?
Nc1nnc(CCCCCc2nnc(N)s2)s1 | i | i | 1.5µM | i | i | i
Cc1cc(SCC(=O)c2cccs2)n2nc(C)c(-c3ccc(Cl)cc3)c2n1 | i | ? | i | i | i | ?
O=C(c1ccc(Br)cc1)C(CN1CCOCC1)c1ccccc1 (stereo unspecified) | i | 18.4µM | ? | i | i | ?
Cc1ccc(C(C(=O)NC2CCCC2)N(C(=O)CNC(=O)c2ccco2)c2ccccc2)o1 (stereo unspecified) | i | i | i | i | i | i
C(=C\c1ccccc1)/CSc1nnc(-c2ccccc2)n1Cc1ccco1 | i | 5.17µM | 23.1µM | i | i | ?
COc1ccc(C(C[N+](=O)[O-])C2(c3ccc(OC)c(OC)c3)C(=O)c3ccccc3C2=O)cc1 (stereo unspecified) | i | ? | 3.3µM | i | i | ?
N#Cc1c(N)nc2c(c1-c1cccnc1)CCCCC2 | i | i | i | i | i | 13µM
O=C1c2ccc3c4c(ccc(c24)C(=O)N1c1cccc(O)c1)C(=O)N(c1cccc(O)c1)C3=O | i | 13µM | 2.6µM | i | i | 6.5µM
Cc1ccc(NC(=O)c2ccc(OC(F)F)cc2)cc1S(=O)(=O)N(C)C | ? | i | nt | i | i | ?
Cc1ccc(NC(=S)NC2CCSc3ccccc32)cc1C (stereo unspecified) | i | 18µM | 18µM | i | i | i
O=C(NC1CC1)c1ccc(S(=O)(=O)NCC2CCCCC2)cc1 | i | 5.8µM | i | i | i | i
SMILES | p53 reactivator | MCF10A rereplic | SW480 rerep | ELG1 genotox | AT treatment | ELG1 repair inh
CCOC(=O)c1c(NC(=O)CSc2nccn2C)sc(C(=O)NC)c1C | i | i | i | i | i | i
Cc1cc(/C=C(\C#N)C(=O)NC2CCCCCC2)c(C)[nH]1 | i | i | i | i | i | ?
COc1ccc(NC(=O)CSc2nc(N)cc(N)n2)cc1S(=O)(=O)N1CCCCC1 | i | i | i | i | i | i
CN(C)C1=NC(=O)/C(=C/c2ccc(-c3ccc(S(N)(=O)=O)cc3)o2)S1 | nt | nt | nt | i | i | i
Cc1ccc(C)c2[nH]c(=O)c(CN(CCN3CCOCC3)Cc3nnnn3CC3CCCO3)cc12 (stereo unspecified) | i | i | i | i | i | 16µM
Clc1ccc(-n2ncc3c(NCCCn4ccnc4)ncnc32)cc1 | i | i[0.0737 µM] | i | 8.2µM | i | ?
COc1ccc(C2=NN(C(=O)CSc3nc(=O)n4cccc(C)c4n3)C(c3ccc(C)cc3)C2)cc1 (stereo unspecified) | i | i | i | ? | i | i
COc1ccc(NC(=O)CSc2cc(C)nc3c(-c4ccccc4)cnn23)cc1 | i | 9.2µM | ? | i | i | i
O=C(COc1ccccc1-c1ccccc1)N/N=C/c1ccc2ccccc2c1 | i | ? | 1.3µM | i | i | i
CCOC(=O)c1ccc(N(CC2CO2)S(=O)(=O)c2ccc(C)cc2)cc1 (stereo unspecified) | nt | i | i | nt | nt | nt
COC(=O)C1CCN(C(=O)CSc2ccccc2)CC1 | i | i | i | i | i | i
CCOc1cc(CNc2ccc(N3CCCC3)cc2)cc(Cl)c1OC | i | ? | 16.4µM | i | i | ?
O[C@@H]1CN(Cc2ccccc2Cl)CC[C@H]1N1CCOCC1 | nt | i | i | i | i | i
CC(=O)NCC(=O)OCC(=O)c1ccc(C)c(C)c1 | i | i | i | i | i | i
S=C1NCCN1CC1CCN(CCC23CC4CC(CC(C4)C2)C3)CC1 | nt | ? | i | nt | nt | nt
CCc1nc(NC(C)(C)C)c2cnn(-c3ccccc3)c2n1 | ? | 23.1µM | ? | ? | ? | ?
CCOC(=O)/C(C#N)=C/C=C1/C=CC=CN1C | i | i | i | i | i | ?
O=C(COC(=O)[C@@H]1CCCN1S(=O)(=O)c1ccccc1F)NCc1ccc2c(c1)OCO2 | i | i | i | i | i | i
COCCn1c(SCC(=O)N2CCc3ccccc3C2)nc2cc(Cl)ccc2c1=O | i | i | i | i | i | 23µM
O=C(CSc1nc2ccccc2[nH]1)Nc1ccccc1F | i | i | i | i | i | i
O/C(=C\c1ccc2ccccc2n1)c1ccc(O)cc1O | i | i | i | 2.59µM | i | ?
CC1(C2CCC3(C)OC3C2)CO1 (stereo unspecified) | nt | i | i | nt | nt | nt
